Only some compounds are listed: those with a hit (about 4.1% of all), similar ones and a draw of the others.
ssDAF12 agonist – activates DAF-12 receptor from parasite S. stercoralis. HEK293 ssDAF-12/GRIP1 lit1-tk-luc reporter, luminescence; % of 3 µM dafachronic acid response. activation, % at 6.8 µM. hit rate 1% among 370,000;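 active = activation above the mean over all tested compounds plus 3 SD, cut at about 0.9% in these data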
DAX1 inh-1 – NR0B1 (DAX1) inhibition; P51843; HEK293 Gal4-DAX1 luciferase reporter, luminescence; inhibition, % at 6.75 µM; hit rate 0.99% among 340,000;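 active = inhibition above the mean over all tested compounds plus 3 SD, cut at about 4.2% in these data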;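 also: inhibition shows as a rise in luminescence from relieved DAX1 repression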
Target sequence (P51843 207-470 limits assumed): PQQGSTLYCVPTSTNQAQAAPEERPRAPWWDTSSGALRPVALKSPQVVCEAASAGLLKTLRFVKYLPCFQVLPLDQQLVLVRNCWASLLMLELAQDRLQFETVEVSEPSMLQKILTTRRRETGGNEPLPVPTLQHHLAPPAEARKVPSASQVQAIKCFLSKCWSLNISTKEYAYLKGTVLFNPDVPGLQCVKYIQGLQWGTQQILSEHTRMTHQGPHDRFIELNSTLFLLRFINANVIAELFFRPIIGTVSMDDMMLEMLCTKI
hcDAF12 agonist – activates DAF-12 receptor from parasite H. contortus. HEK293 hcDAF-12 lit1-tk-luc reporter, luminescence; 0% DMSO, 100% Δ7-dafachronic acid. activation, % at 6.8 µM. hit rate 1.4% among 370,000;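 active = activation above the mean of all tested compounds plus 3 SD, cut at about 5.5% in these data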
DAX1 inh-2 – inhibitors of DAX1 repression of SF-1 activated StAR promoter | HEK293T StAR-luciferase reporter, SF-1/DAX-1 repression relief | inhibition, % at 6.8 µM | hit rate 1.1% among 370,000;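 active = inhibition above the mean over all tested compounds plus 3 SD, cut at about 3.6% in these data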;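 also: higher inhibition means more luminescence from relief of DAX-1 repression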
hgDAF-12 ag – agonists of H. glycines DAF-12 nuclear receptor | AID 687014 | HEK293 GAL4-hgDAF12 UAS-luciferase reporter, agonist luminescence; normalized to butyrate control | hit rate 1.8% among 370,000 | activation, % at 6.8 µM;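 active = activation above a cutoff set at the mean of all screened compounds plus 3 SD, cut at about 10% in these data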
LXRb hcDAF ctr – LXR-beta agonism as hcDAF-12 counter-screen | 3,400 tested, under 10 active | shares compounds with hcDAF12 agonist | HEK293 Gal4-LXR tk-luc reporter, luminescence, 24 h; normalized: DMSO 0%, positive control 100% | activation, % at 6.8 µM;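 active = mean percent activation of the reporter above a cutoff set as the average over tested compounds plus their standard deviation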
Target sequence (P55055 whole entry, looked up, the tested form may be a part): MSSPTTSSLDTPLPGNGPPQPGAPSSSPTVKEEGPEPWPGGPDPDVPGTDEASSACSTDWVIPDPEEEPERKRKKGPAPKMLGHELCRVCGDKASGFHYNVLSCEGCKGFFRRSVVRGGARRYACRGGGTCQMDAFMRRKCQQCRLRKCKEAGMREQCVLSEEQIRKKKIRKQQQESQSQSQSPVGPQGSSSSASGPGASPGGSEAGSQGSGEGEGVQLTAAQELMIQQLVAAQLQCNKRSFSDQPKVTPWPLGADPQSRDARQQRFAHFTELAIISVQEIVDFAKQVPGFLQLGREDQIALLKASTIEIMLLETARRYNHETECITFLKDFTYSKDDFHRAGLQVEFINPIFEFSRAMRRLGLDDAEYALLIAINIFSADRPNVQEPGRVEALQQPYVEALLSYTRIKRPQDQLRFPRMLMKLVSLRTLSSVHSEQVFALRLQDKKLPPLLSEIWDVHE
hcDAF12 ag – hcDAF-12 agonism, confirmation assay | shares compounds with hcDAF12 agonist | HEK293 hcDAF-12 lit1-tk-luc reporter, luminescence; % of Δ7-dafachronic acid response | activation, % at 6.8 µM | hit rate 61% among 3,400 | AID 743032;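 active = mean activation across triplicate tests above the threshold derived from the earlier primary screen, cut at about 5.5% in these data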
Each line names hits and unclear results; the compound was inactive in the other large screens (follow-up assays come after a bar, where shown).

COCCNC(=O)c1ccc2c3n(nc2c1)-c1ccc(Cl)cc1CO3	none
Cc1ccc(NC(=O)N2CCCC2)cc1Cl	none
CCCN1CCCCC(NC(=O)c2ccccc2OC)C1=O (stereo unspecified)	none (no result: DAX1 inh-1)
CC(C)c1ccc2c(c1)C1Cc3ccccc3C1N2 (stereo unspecified)	hcDAF12 agonist 7.8 | LXRb hcDAF ctr inactive | hcDAF12 ag inactive
Cc1ccc(-n2nnc(-c3cnc4ccccc4c3)n2)cc1	ssDAF12 agonist 1.6, DAX1 inh-1 5.1, hcDAF12 agonist 9.9 | LXRb hcDAF ctr inactive | hcDAF12 ag 14
Cc1ccc(-n2nnc(-c3nccn3C)n2)cc1	hcDAF12 agonist 6.9 | LXRb hcDAF ctr inactive | hcDAF12 ag 7.3
CCN(C[C@H]1N[C@@](CC)(C(=O)OC)[C@H]2C(=O)N(C)C(=O)[C@@H]12)C(=O)c1ccc(F)cc1	hcDAF12 agonist 12 | LXRb hcDAF ctr inactive | hcDAF12 ag inactive
O=C(NCCc1cccc(Cl)c1)c1cc([N+](=O)[O-])ccc1Cl	hcDAF12 agonist 6.7 | LXRb hcDAF ctr inactive | hcDAF12 ag inactive
CCOC(=O)Cc1nc2ccccc2[nH]1	none
COc1ccc2c(c1)[C@@H](NC(=O)c1ccncc1)[C@@H]1Cc3ccccc3[C@H]21	none (no result: DAX1 inh-1)
Cc1nc2ccc(N=NC3=C(O)CCCC3=O)cc2s1	none
Oc1ccc(-c2nccc(-c3cccs3)n2)cc1	ssDAF12 agonist 1.0, DAX1 inh-1 4.8, hcDAF12 agonist 11.9, hgDAF-12 ag 13.6 | LXRb hcDAF ctr inactive | hcDAF12 ag 10.7
CCN(C(=O)COC(=O)c1ccc(Sc2ncn[nH]2)c([N+](=O)[O-])c1)c1ccccc1C	none (no result: DAX1 inh-1)
Clc1cccc(CN2CCc3c([nH]c4ccccc34)C2)c1Cl	hcDAF12 agonist 7.0 | LXRb hcDAF ctr inactive | hcDAF12 ag inactive
Cc1c(-c2ccccn2)c(=O)[nH]n1-c1ccc(F)cc1	ssDAF12 agonist 1.8, hcDAF12 agonist 15, DAX1 inh-2 4.2, hgDAF-12 ag 26 | LXRb hcDAF ctr inactive | hcDAF12 ag 15
COCCNC[C@@]12CO[C@H](c3ccc(Cl)cc3)N1[C@@H](c1ccc(Cl)cc1)SC2	none (no result: DAX1 inh-1, DAX1 inh-2)
C=CCCC(=O)N(Cc1ccccc1)c1ccccc1C(=O)Nc1cc(OC)ccc1OC	none (no result: DAX1 inh-1)
CCCNC(=O)c1cc(-c2ccc(OC)cc2)on1	none
COC(=O)C1CN(Cc2ccc(OC)cc2)CCS(=O)(=O)N1Cc1ccc(F)cc1 (stereo unspecified)	none (no result: DAX1 inh-1)
CC1CC1C(=O)Nc1nc2ccc(Cl)cc2s1 (stereo unspecified)	hcDAF12 agonist 7.0 | LXRb hcDAF ctr inactive | hcDAF12 ag 6.2
O=C(N/N=C\c1c[nH]c2ccccc12)c1ccc(O)cc1	ssDAF12 agonist 1.4, hcDAF12 agonist 9.7 | LXRb hcDAF ctr inactive | hcDAF12 ag inactive
COc1cccc(NC(=O)Nc2cc(C(=O)O)ccc2C)c1	none
O=C(Nc1ccc(Cl)cc1)[C@@H]1[C@@H]2C(=O)N(c3ccc4ccccc4c3)C(=O)[C@@H]2[C@H]2C=CC=NN21	hcDAF12 agonist 6.8 | LXRb hcDAF ctr inactive | hcDAF12 ag inactive
CC(C)C[C@@H](CO)N1Cc2nnn(Cc3ccccc3)c2-c2ccccc2S1(=O)=O	none (no result: DAX1 inh-1)
COc1ccc(N=Nc2c(C)[nH]c3ccccc23)cc1	none
O=C(Nc1ccc2ccccc2c1)c1ccccc1O	ssDAF12 agonist 1.0, hcDAF12 agonist 7.8 | LXRb hcDAF ctr inactive | hcDAF12 ag 20.0
CCSc1cc(N2CCCC2)nc(-c2ccc(Cl)cc2)n1	none
O=C(CNCc1ccccc1[N+](=O)[O-])N1CCC2(CC1)OCCO2	hcDAF12 agonist 7.0, hgDAF-12 ag 12.8 (no result: DAX1 inh-1) | LXRb hcDAF ctr inactive | hcDAF12 ag inactive
Cc1nn(-c2ccc(Br)cc2)c(=O)c2ccccc12	ssDAF12 agonist 1.7, hcDAF12 agonist 11.1, hgDAF-12 ag 10.7 | LXRb hcDAF ctr inactive | hcDAF12 ag 10.9
Cc1ccc(C2c3c(n[nH]c3C)C(=O)N2c2ccccc2)cc1 (stereo unspecified)	none (no result: DAX1 inh-1)
O=C(O)c1cc(Br)ccn1	none
COC(=O)CSc1nnc(-c2cccs2)o1	none (no result: DAX1 inh-1)
O=C(N/N=C/c1c[nH]c2ccccc12)C1CC1c1ccccc1 (stereo unspecified)	hcDAF12 agonist 9.2 | LXRb hcDAF ctr inactive | hcDAF12 ag inactive
COc1ccc(-c2c(C(=O)c3ccccc3)[nH]c(N)c2C(=O)c2c[nH]c3ccccc23)cc1OC	none (no result: DAX1 inh-1, DAX1 inh-2)
C#CCCCN([C@@H](CC(C)C)C(=O)OC)S(=O)(=O)c1ccccc1Br	none (no result: DAX1 inh-1)
O=C1c2ccccc2C2=Nc3ccccc3SC(c3cccc(F)c3)C12 (stereo unspecified)	none
COc1cccc(NC(=O)c2cc3ccccc3cc2OC)c1	hcDAF12 agonist 8.4 | LXRb hcDAF ctr inactive | hcDAF12 ag 9.3
C(=C\c1nccc2c1[nH]c1ccccc12)/c1ccccc1	none
O=C1CN(CCN2CC(=O)N(Cc3ccccc3)C(=O)C2)CC(=O)N1Cc1ccccc1	none
COC(=O)c1cc2c(c3c4cc(C)ccc4n(S(=O)(=O)c4ccc(OC)cc4)c13)C(=O)N(Cc1ccc(C(F)(F)F)cc1)C2	none (no result: DAX1 inh-1)
COc1ccc(CCNC(=O)COC(=O)C23CC4CC(CC(C4)C2)C3)cc1	hcDAF12 agonist 6.8 | LXRb hcDAF ctr inactive | hcDAF12 ag inactive
CCOC(=O)C1=C(CSc2nc(-c3ccccc3)ccc2C#N)OC(N)=C(C#N)C1c1cccnc1 (stereo unspecified)	ssDAF12 agonist 1.3, hcDAF12 agonist 7.2, hgDAF-12 ag 12.2 | LXRb hcDAF ctr inactive | hcDAF12 ag 9.4
O=C(O)COc1ccccc1/C=N/NC(=O)c1cc2ccccc2cc1O	ssDAF12 agonist 2.7, hcDAF12 agonist 11 | LXRb hcDAF ctr inactive | hcDAF12 ag inactive
O=C(NCCCc1ccccc1)[C@H](Cc1c[nH]c2ccccc12)NC1(C(=O)NCCc2c[nH]c3ccccc23)CCOCC1	none (no result: DAX1 inh-1, DAX1 inh-2)
Oc1ccccc1C=NN=CC=Cc1ccccc1	none
COc1cccc(OCc2cc(C(=O)NC3CCOCC3)no2)c1	none
Cc1cc2cc(OCc3ccccc3)ccc2n1C	hcDAF12 agonist 6.7 | LXRb hcDAF ctr inactive | hcDAF12 ag inactive
O=C(NCCc1c[nH]c2ccccc12)c1cnccn1	ssDAF12 agonist 3.4, hcDAF12 agonist 6.7 | LXRb hcDAF ctr inactive | hcDAF12 ag inactive

High-throughput results as filed in PubChem BioAssay.
